Test results from PubChem BioAssay (Tox21).
Several values for one entry are separate records, joined by “and”; a condition that tells them apart may be missing. Identical values can stand only once. Records with an inconclusive call do not appear. Entries that show only a call come without a potency. Some compounds were tested as several samples or in several runs, with calls that do not always agree. Activity calls are given as the source filed them. Calls follow the shape of the dose curve; as a rule, active = well fitted activation curve with a large enough effect in the repeat runs; inconclusive = weak or mixed curves; inactive = flat fitted curve, though single readings scatter.
Potency is read from the fitted curve at half-maximal effect.

Assay: A CellTox Green Cytotoxicity Assay to monitor cytotoxicity in HepG2 cells - 32 hour (AID 1224883); also: nearly all actives have a fitted effect of over 50% in size
Settings: CellTox Green fluorescence; series mostly up to 76.8 µM
Excerpt: National Center for Advancing Translational Sciences [NCATS]
NIH Chemical Genomics Center [NCGC]
U.S. Environmental Protection Agency [EPA]
National Institutes of Environmental Health Sciences [NIEHS]
National Toxicology Program [NTP]
Cell-based models are critical for drug discovery. Determining the natural cytotoxic effects resulting from test compounds is an essential research activity. A CellTox Green Cytotoxicity Assay to monitor cytotoxicity in real time of continues cell culture during 40 hours of the compound treatment was used to screen Tox21 10K library compounds in HepG2 cells. CellTox Green Cytotoxicity Assay is a nonlytic, homogeneous, biofluorescent method to measure cytotoxicity in cell culture after experimental manipulation. The assay system uses a proprietary asymmetric cyanine dye that is excluded from viable cells but preferentially stains the dead cell's DNA. […] Viable cells produce no appreciable increases in fluorescence. Therefore, the fluorescence signal produced by the binding interaction with dead cell DNA is proportional to cytotoxicity.
The mixture of HepG2 cell suspension and reagents were dispensed at 600cells/6 ul/well in 1536-well tissue culture treated black solid bottom plates using a Multidrop dispenser. After the assay plates were incubated at a 37 C/5% CO2 incubator for 5 hours, 23 nL of compounds dissolved in DMSO, positive and negative controls was transferred to the assay plate by a pintool work station. The plates were incubated at 37 C for 40 hours. The fluorescence intensity were measured at 0h, 8h, 16h, 24h, 32h and 40h time points using ViewLux plate reader during compound treatment.
For ClCCBr, the Potency was “inactive”. With Nc1c(Cl)c(Cl)nc(C(=O)O)c1Cl the Potency was “inactive”. For Cc1cccc([N+](=O)[O-])c1, the Potency was “inactive”. For C=CCO, the Potency was “inactive and 24.5 µM (active)”. In the case of C[C@]12CC[C@H]3[C@@H](CC[C@@]45O[C@@H]4C(O)=C(C#N)C[C@]35C)[C@@H]1CC[C@@H]2O, the Potency is reported as “inactive”. With CCN(CC)CCO the Potency was “inactive”. For C=C(C)CCl, the Potency was “inactive”. With C1CC2OC2CC1C1CO1 (stereo not given) the Potency was “inactive”. With COP(N)(=O)SC (stereo not given) the Potency was “inactive”. With CCC[CH2][Sn]([Cl])([Cl])[Cl] the Potency was “inactive”. For Cc1ccc(N)cc1Cl, the Potency was “inactive”. With O=c1[nH]c2ccccc2c(=O)o1 the Potency was “inactive”. In the case of O=C1CCCN1, the Potency is reported as “inactive”. With COCCl the Potency was “inactive”. With CNC(=O)Oc1ccccc1OC(C)C the Potency was “inactive”. With CC(Br)C(=O)O (stereo not given) the Potency was “inactive”. With CON(C)C(=O)Nc1ccc(Cl)c(Cl)c1 the Potency was “inactive”. In the case of CCCCCOC(=O)c1ccccc1C(=O)OCCCCC, the Potency is reported as “inactive”. With O=[N+]([O-])c1ccc([As](=O)(O)O)cc1 the Potency was “inactive”. For O=S(=O)(c1ccc(O)cc1)c1ccc(O)cc1, the Potency was “inactive”. For c1ccc(OP(Oc2ccccc2)Oc2ccccc2)cc1, the Potency was “inactive”. With [N-]=[N+]=[N-] the Potency was “inactive”. In the case of OCCN(CCO)CCO, the Potency is reported as “inactive”. With NCC(O)c1ccc(O)cc1 (stereo not given) the Potency was “inactive”. In the case of CN(C)N=O, the Potency is reported as “inactive”. In the case of CCNc1nc(NC(C)(C)C)nc(SC)n1, the Potency is reported as “inactive”. In the case of CC(C)N1C(=O)c2ccccc2NS1(=O)=O, the Potency is reported as “inactive”. For C#CCN(C)[C@H](C)Cc1ccccc1, the Potency was “inactive”. For CCNc1nc(NC(C)C)nc(SC)n1, the Potency was “inactive”. With c1ccc(-c2ccccc2)cc1 the Potency was “inactive”. With O=c1n(Cl)c(=O)n(Cl)c(=O)n1Cl the Potency was “inactive”. In the case of c1ccc2c(c1)Oc1ccccc1O2, the Potency is reported as “inactive”. In the case of Cc1ccccc1O, the Potency is reported as “inactive”. In the case of Oc1ccccc1Cl, the Potency is reported as “inactive”. With CC(C)OC(=O)Nc1ccccc1 the Potency was “inactive”. For CC(C)OC(=O)Nc1cccc(Cl)c1, the Potency was “inactive”. In the case of [O-][Cl+2]([O-])O, the Potency is reported as “inactive”. For CN(N=O)c1ccccc1, the Potency was “inactive”. For CN(C)CCO, the Potency was “inactive”. In the case of CC(C)C#N, the Potency is reported as “inactive”.
